From PubChem BioAssay
HT1080 IDH1KD tx: HT-1080 IDH1 knockdown cell toxicity (counter line). HT-1080 IDH1 knockdown viability, ATP luminescence, 48 h. Potency, µM (series often up to 46.1 µM), without a hit: at the top dose activity, negative = toxicity, hits mostly cytotoxic. actives 2% (n = 360,000);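 note: 0% = DMSO wells and -100% = cell-free medium wells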
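In this qHTS, HT-1080 cells depleted of IDH1 are exposed for 48 h at 37 °C to compound titrations. Toxicity is scored from CellTiter-Glo luminescence, with DMSO as full viability and medium alone as none.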
S2 tox: viability counter-screen for ATXN expression inhibitors; Potency, µM (series often up to 56.7 µM), most hits filed as cytotoxic; actives 0.49% (n = 400,000); AID 651635; S2 cells (HEK-293 line with an ATXN2-luciferase reporter) viability, CellTiter-Fluor protease fluorescence, 24 h; note: nearly all actives have a fitted effect of over 40% in size
KB-V1 MDR tox: KB-V1 MDR subline cytotoxicity. actives 3.4% (n = 400,000). Potency, µM (doses to about 46.1 µM), usual class: cytotoxic. KB-V1 MDR cells viability, CellTiter-Glo, 72 h; note: % is set by controls: 0 for no effect and ±100 for the full control effect; nearly all actives have a fitted effect of over 60% in size
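Cytotoxicity toward P-gp-expressing KB-V1 cells was determined as loss of CellTiter-Glo luminescence after 72 h at 37 degrees C. Compounds were tested in quantitative HTS format across a concentration range, with curves fitted to normalized data.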
HT1080-NT tox: kills 2HG-producing HT-1080-NT fibrosarcoma cells; HT-1080-NT fibrosarcoma viability, CellTiter-Glo ATP luminescence, 48 h; Potency, µM (titrated, usually from 46.1 µM), inactives show at the highest dose activity, negative = less viability, most hits filed as cytotoxic; actives 1.6% (n = 360,000); AID 686970;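 note: NT is the 2HG producing partner of a matched IDH1 knockdown line; 0% = DMSO-treated cells and -100% = media-only wells without cells; nearly all actives have a fitted effect of over 55% in size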
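Read-out is CellTiter-Glo luminescence after 10 minutes at room temperature, following 48 hours' compound treatment of HT-1080-NT cells (750 cells/well, RPMI, 5% FBS, 37 degrees C).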
KB-3-1 cytotox: kills parental KB-3-1 adenocarcinoma cells; actives 1.4% (n = 400,000); KB-3-1 viability, CellTiter-Glo ATP luminescence, 72 h; Potency, µM (series often up to 46.1 µM), hits mostly cytotoxic; note: % is set by controls: 0 for no effect and ±100 for the full control effect; nearly all actives have a fitted effect of over 60% in size
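Parental KB-3-1 viability, qHTS format: 72 h compound exposure, 37 °C; CellTiter-Glo; media-only wells and DMSO plates as controls; concentration-effect fits on corrected data.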
ATXN2 expr inh: reduces ATXN2 reporter expression in HEK-293 cells | HEK-293 ATXN2-luciferase reporter, luminescence, 24 h | Potency, µM (doses to about 57 µM), for inactives: at the highest dose activity change, negative = inhibition, usual class: inhibitors | actives 0.72% (n = 360,000); note: % is set by controls: 0 for no effect and ±100 for the full control effect; nearly all actives have a fitted effect of over 55% in size
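ATXN2-luciferase reporter cells (luciferase flanked by upstream and downstream ATXN2 gene portions) were treated 24 h at 37 °C with compounds at up to 57 uM. SteadyGlo luminescence gave expression; GF-AFC fluorescence gave viability.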
Numbers without * were called inactive; i = inactive; ? = inconclusive; · = no result shown; [ ] = dose if it differs, or a comment. In the library only some 6.2% were active in any assay of this set; here they are far more common. Calls come from the whole dose curve; as a rule, active = well fitted curve in the direction sought with a large enough effect; inconclusive = small, poorly fitted or top-dose-only effect, or another doubt; inactive = no such curve, though single readings can be large; an effect the other way counts as inactive or inconclusive. Potency is the fitted concentration of half-maximal effect.

SMILES	HT1080 IDH1KD tx	S2 tox	KB-V1 MDR tox	HT1080-NT tox	KB-3-1 cytotox	ATXN2 expr inh
S=C(Nc1ccc(Cl)c(Cl)c1)NC1CCCCC1	?	i	16µM*	10µM*	18µM*	?
COc1ccccc1N1CCN(C(=O)c2cc(-c3cccs3)on2)CC1	-5%	i	18µM*	-3%	i	5%
CCCn1ncc(CN2CCC(C(=O)Nc3cccc(-c4cccc(F)c4)c3)CC2)c1C	?	i	i	21µM*	?	?
O=C(CNC(c1ccccc1)c1ccccc1)Nc1ccccc1-c1ccccc1	-29%	i	15µM*	-17%	?	?
COc1ccc(S(=O)(=O)NCc2cccn2Cc2cc(C)ccc2C)cc1OC	·	i	i	·	i	-5%
O=C1[C@@H](Oc2ccccc2)[C@@H](c2ccncc2)N1c1ccccc1	21µM*	i	i	?	i	-8%
CCOC(=O)c1c(S(=O)(=O)NCC(=O)Nc2ccc(F)cc2C)c(C)n(C)c1C	·	i	i	·	i	10%
COc1ccc(S(=O)(=O)N(CC(=O)NCc2ccccc2)c2ccc(C)cc2)cc1OC	·	·	i	·	i	?
COc1cccc2c1C(=O)c1c(O)c3c(c(O)c1C2=O)C[C@@](O)(C(=O)CO)C[C@H]3O[C@H]1C[C@H](N)[C@H](O)[C@H](C)O1	·	·	·	·	·	0.27µM*
COc1ccc(-c2csc(N3C(=O)C4C5c6ccccc6C(c6ccccc65)C4C3=O)n2)cc1 (centres undefined)	?	?	6.5µM*	17%	i	4%
CCCCOC(=O)c1ccc(OC(=O)c2sc3ncn(Cc4cccc(F)c4)c(=O)c3c2C)cc1	·	i	i	·	i	-2%
Cn1c(NC(=O)c2cccnc2)nc2ccccc21	-5%	i	16µM*	-3%	i	30%
CCOc1ccc(Br)cc1S(=O)(=O)Nc1ccc(NC(=O)c2ccccc2C)cc1	-3%	i	i	-5%	i	-3%
CCc1nc2ccc(C(=O)N3CCN(c4ccccc4)CC3)cc2nc1CC	0%	i	i	11%	i	-11%
CC1=Nc2ccccc2/C1=C(/C)c1c(C)[nH]c2ccccc12	·	·	i	·	?	·
COc1ccc(-n2nnnc2SCC(=O)c2cccc(OC)c2)cc1	-3%[9.24 µM]	i	i	22µM*	i	0%
S=C(NCCCN1CCOCC1)N1CCN(c2nc(-c3ccc(Cl)cc3)cs2)CC1	?	·	i	?	?	3.2µM*
O=C(NCc1cccnc1)c1cccc(NS(=O)(=O)c2ccc(Br)cc2)c1	3.3µM*	i	i	4.6µM*	5.8µM*	-23%
CCCCCc1ccc(OCCC[n+]2ccccc2)c(CCCCC)c1	5.2µM*	?	i	3.7µM*	12µM*	?
CC(C)n1cnc2c(Nc3cccc(F)c3)nc(NCCO)nc21	-29%	i	i	-20%	?	-6%
CCc1ccc(NS(=O)(=O)c2ccc3[nH]cc(C(=O)NCCCOC(C)C)c(=O)c3c2)cc1	·	i	i	·	i	14%
O=C(Nc1ccc(-c2nc3c(ccc4ccccc43)o2)cc1)c1ccco1	10µM*	i	i	10µM*	i	4%
c1cncc(-c2nnc3sc(-c4ccco4)nn23)c1	-10%	i	i	?	i	-4%
Cc1ccc2c(c1)-c1c(cnn1CC(=O)N1CCN(c3cc(C)ccc3C)CC1)CO2	·	i	?	·	i	-8%
O=C1c2cccc(OCC(=O)N3CCCc4ccccc43)c2CCN1Cc1ccccc1	-2%	i	i	1%	i	11%
SMILES	HT1080 IDH1KD tx	S2 tox	KB-V1 MDR tox	HT1080-NT tox	KB-3-1 cytotox	ATXN2 expr inh
COc1cc(-c2nc3ccc(Cl)cn3c2Nc2ccc3c(c2)OCO3)ccc1O	·	18µM*	i	·	i	?
CCn1c(CCC(=O)Nc2nc3c(s2)CCCC3)nc2cc(S(=O)(=O)N(C)C)ccc21	-2%	i	23µM*	-7%	i	?
CN(Cc1ccccc1)C(=O)c1ccc(CSc2nc3cccnc3n2Cc2ccccc2F)cc1	·	·	i	·	i	?
N#C/C(=C\C=C\c1ccccc1[N+](=O)[O-])C(=O)NCc1ccccc1	?	?	?	-24%	16µM*	28µM*
COc1cccc2c1C(=O)c1c(O)c3c(c(O)c1C2=O)C[C@](O)(C(C)=O)C[C@H]3O[C@@H]1C[C@@H](N)[C@@H](O)[C@@H](C)O1	0.41µM*	?	i	0.65µM*	?	?
COc1cc(OC)cc(-c2ccc3ncc4ccc(=O)n(-c5ccc(N6CCNCC6)c(C(F)(F)F)c5)c4c3c2)c1	·	·	·	·	·	19µM*
c1ccc(CSc2nnc(-c3cccs3)n2Cc2ccco2)cc1	-6%	i	?	0%	?	2%
Cc1ccc(C(=O)NC(C#N)=C(Cl)Cl)cc1	21µM*	?	i	6.5µM*	?	-30%[11.3 µM]
COc1ccc(-c2nn(C)c3sc(C(=O)NCCN(C)C)cc23)cc1OC	-7%	?	i	-11%	i	?
O=C(NCC(c1cccnc1)N1CCc2ccccc21)C(=O)Nc1ccccc1F (centres undefined)	·	·	i	·	i	·
CC(C)[C@H](NC(=O)c1cccc(S(=O)(=O)N2CCOCC2)c1)C(=O)Nc1nc2ccccc2s1	-2%	?	?	2%	?	15%
COc1ccc(NC(=O)c2ccc(Br)c(S(=O)(=O)N3CCOCC3)c2)cc1	-13%	i	21µM*	-19%	?	-10%
COCC(=O)Nc1cc(C(=O)N2CCN(c3ccccc3)C(=O)C2)cc2nc(-c3ccccc3)n(C)c12	·	i	·	·	·	·
O=C(CN1C(=O)CCc2cc(S(=O)(=O)N3CCCCC3)ccc21)NCc1ccc(Cl)cc1	·	i	i	·	i	-14%
COc1ccc(C(=O)Nc2ccccc2C(=O)N/N=C/c2cccc3ccccc23)cc1	18µM*	i	?	18µM*	?	-18%
O=C1c2ccccc2S(=O)(=O)N1Cc1nc2ccccc2s1	5%	i	i	5%	i	4µM*
Cc1ccc(C(=O)c2oc3ccccc3c2NC(=O)c2nc(S(C)(=O)=O)ncc2Cl)cc1F	·	i	i	·	i	1%
CCC1(C2CCN(C(=O)c3cc(F)ccc3F)CC2)NC(=O)N(CCc2scnc2C)C1=O (centres undefined)	·	i	·	·	·	·
C/C(=N\NC(=O)c1ccccc1)c1ccc(NC(=O)c2cccs2)cc1	-2%	i	i	-1%	i	3%
CCC(=O)N1CCc2cc(Br)cc(S(=O)(=O)N3CCCC(C(=O)NCc4ccccc4)C3)c21 (centres undefined)	·	i	i	·	?	-6%
